LNCaP diff act: LNCaP prostate cell differentiation activation; flow cytometry side scatter, 4 d; side scatter shift, % at 10 µM; hit rate 0.56% among 24,000;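 active = side scatter shift above 30%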;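 also: androgen-responsive LNCaP prostate cancer cells in charcoal-stripped serum medium; higher shift means more granular cells and more differentiation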
S aureus QS inh: blocks AIP-induced quorum sensing reporter in S. aureus; inhibition, % at 2 µM; AID 527; hit rate 0.3% among 24,000; S. aureus RN6390 RNAIII-GFP reporter, flow cytometry 3 h;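 active = share of bacteria positive for the green fluorescent reporter and its mean brightness both inhibited by 50% or more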
Hits are given with their value; n = inactive. Compounds with a hit are over-represented: about 0.91% of the library has one in this group of screens.

SMILES | LNCaP diff act | S aureus QS inh
Clc1cccc(N2CCN(Cc3nc(-c4ccccc4)no3)CC2)c1 | n | n
CCOc1ccc(C(=O)N2CCC(C(=O)c3ccc4c(c3)OCCO4)CC2)cc1 | n | n
CCN(CCCNC(=O)CN(C)S(=O)(=O)c1ccc2c(c1)CCC(=O)N2)c1cccc(C)c1 | n | n
Cc1oc(-c2ccc(Cl)cc2)nc1CN1CCC(C(=O)N2CCN(c3ccccn3)CC2)CC1 | 43.0 | n
Cc1ccc(OCC(O)Cn2c(=N)n(CCN3CCCCC3)c3ccccc32)cc1 (stereo not given) | 58.0 | n
Cc1ccc(Cn2ccc(NC(=O)c3cc(-c4cccs4)on3)n2)cc1 | n | n
COc1ccc(Cn2c(C)nc3c(c2=O)c2nc4ccccc4nc2n3Cc2ccco2)cc1 | 58.0 | n
Cc1ccc(CN2CCSc3ccc(C(=O)N4CCN(c5ncccn5)CC4)cc32)cc1 | 44.0 | n
COc1cc2c(cc1OC)C(C)N(C(=O)CCN1C(=O)C3C4C=CC(C4)C3C1=O)CC2 (stereo not given) | n | n
Cc1cccc(-c2nc(CSCC(=O)N3CCN(c4ccccn4)CC3)c(C)o2)c1 | n | n
CCN(Cc1ccccc1)C(=O)Cn1cc2c(n1)CCCC2 | n | n
CCN(CC)CC(=O)Nc1ccc(-c2nc3cc(NC(=O)CN(CC)CC)ccc3o2)cc1 | 42.0 | n
CCCCCn1c(=N)n(CC(O)COc2ccccc2OC)c2ccccc21 (stereo not given) | 34.0 | n
CCN1CCN(CCCNC(=O)C2CCCN(c3nnc(-n4cccc4)s3)C2)CC1 (stereo not given) | n | n
CN1CCN(c2ccccc2NC(=O)C(Cc2ccccc2)n2cccc2)CC1 (stereo not given) | n | n
CCc1ccc(-c2nc(CN3CCC(C(=O)N4CCN(c5ccccc5)CC4)CC3)c(C)o2)cc1 | 35.0 | n
Cc1ccc(-c2noc(CCC(=O)NC3CCN(Cc4ccccc4)CC3)n2)cc1 | 32.0 | n
CCCC(=O)Nc1ccc(-c2nc3cc(C)c(C)cc3o2)cc1 | n | n
Cn1cc(SCC(=O)Nc2nc3ccccc3s2)c2ccccc21 | n | n
Cc1ccc(C2C3=C(CCCC3=O)Nc3nc(SCC(=O)NCc4ccco4)[nH]c(=O)c32)cc1 (stereo not given) | n | n
CCC1CCCCN1CCCNC(=O)CC1Oc2ccc(C)cc2NC1=O (stereo not given) | n | n
COc1ccc(CCN2CCC(Nc3nc4ccccc4n3Cc3ccc(F)cc3)CC2)cc1 | 66.0 | n
O=C(NC1(C(F)(F)F)C(=O)Nc2c1c(=O)[nH]c(=O)n2Cc1ccco1)C1CC1 (stereo not given) | n | n
Cc1nn(-c2ccccc2)c2sc(-c3n[nH]c(=S)o3)cc12 | n | 59.9
COC(=O)c1ccc(C(=O)OC)c(NC(=O)c2oc(C)nc2C)c1 | n | n
SMILES | LNCaP diff act | S aureus QS inh
O=C(c1ccc(Cl)cc1)N(Cc1cccs1)C1CCS(=O)(=O)C1 (stereo not given) | n | n
Cn1c(C(=O)NCCCN2CCOCC2)cc2c(=O)n(C)c3ccccc3c21 | n | n
Oc1ccc(-c2nc3ncccn3c2Nc2ccc3c(c2)OCCO3)cc1 | n | 83.1
CCC(=O)NC1(C(F)(F)F)C(=O)NC(C)=C1C#N (stereo not given) | n | n
Cc1ccc(-c2noc(CCC(=O)NCCCN3CCN(c4cccc(Cl)c4)CC3)n2)cc1 | 44.0 | n
COc1ccc(CCn2c(-c3ccco3)nc3nc4ccccc4nc32)cc1 | n | n
COc1ccc(-n2c(Cn3c(=O)sc4ccccc43)nnc2SCC(=O)N2CCCC2)cc1 | n | n
Cc1ccc(-c2noc(CCC(=O)NCCCN3CCN(c4ccc(F)cc4)CC3)n2)cc1 | 38.0 | n
NC(=O)CN1C(=O)C2C3C=CC(C3)C2C1=O (stereo not given) | n | n
CCN1CCCC1CNC(=O)c1nn(-c2ccc(C)cc2)c(=O)c2c1c1ccccc1n2C (stereo not given) | 32.0 | n
Nc1cc(OC(=O)c2cccs2)nn1S(=O)(=O)c1ccccc1 | n | n
O=C(CN(Cc1ccc(F)cc1)C(=O)Cn1nnc2ccccc21)NCC1CCCO1 (stereo not given) | n | n
Cn1c(C(=O)O)c(CC(=O)NCc2cccnc2)c2ccccc21 | n | n
O=C(CCc1nc(-c2ccccc2F)no1)NC1CCN(Cc2ccccc2)CC1 | n | n
CC1CCC(NC(=O)C2c3ccccc3C(=O)N2CCCN2CCOCC2)CC1 (stereo not given) | n | n
Cn1c(C(=O)NCCCN2CCN(c3ccccc3F)CC2)cc2c(=O)n(C)c3ccccc3c21 | 70.0 | n
Cc1oc(-c2cccc(Cl)c2)nc1CN1CCC(C(=O)N2CCN(c3ccccn3)CC2)CC1 | n | n
COc1ccc(C(=O)CSc2nnc(C3CCCCC3)n2N)c(OC)c1 | n | n
O=c1ccc2cc3c([nH]c4ccc(Br)cc43)oc-2c1O | n | n
Cc1nn(-c2ccccc2)c2sc(C(=O)N3CCOCC3)cc12 | n | n
COc1ccc(-n2nc(C(=O)N3CCC(C#N)CC3)c3c4ccccc4n(C)c3c2=O)cc1 | n | n
Cc1ccc(NC(=O)C2C3C=CC4(CN(Cc5cccnc5)C(=O)C24)O3)cc1 (stereo not given) | n | n
CCc1ccc(NC(=O)c2cc(-c3ccco3)on2)cc1 | n | n
Cc1ccc(CNC(=O)C2CCN(S(=O)(=O)N3CCOCC3)CC2)cc1 | n | n
COc1ccc(-c2noc(CCC(=O)NCCCN3CCC(C)CC3)n2)cc1 | n | n
SMILES | LNCaP diff act | S aureus QS inh
CCCCC(CCC(=O)Nc1ccccc1C(=O)OCC)C(=O)O (stereo not given) | n | n
CCc1nc2ccccc2c(=O)n1CCCCn1c(CC)nc2ccccc2c1=O | n | n
Cc1cc(C)n(Cc2cc(C)c(Cn3nc(C)cc3C)cc2C)n1 | n | n
Cc1nn(-c2ccccc2)c(OC(=O)c2cccs2)c1S(=O)(=O)c1ccccc1 | n | 53.1
Cc1ccc(C2=Nc3ccccc3NC(C)(c3ccc(C)o3)C2)o1 (stereo not given) | 35.0 | n
Clc1ccc(Cn2c(CN3CCCC3)nc3ccccc32)cc1 | n | n
COC(=O)C(c1cc(OC)c(O)c(OC)c1)(N1CCNC(C)C1)C(F)(F)F (stereo not given) | n | n
Cc1cc(C)nc(N2CCC(C(=O)Nc3ccc(Oc4ccccc4)cc3)CC2)n1 | 33.0 | n
CC(C)(C)N=C1NC(=NC(C)(C)C)c2ccccc21 | n | n
C=CCn1c(=N)n(CC(O)COc2ccccc2OC)c2ccccc21 (stereo not given) | n | n
Cc1ccc(-n2nc(C(=O)N3CCN(C)CC3)c3c4ccccc4n(C)c3c2=O)cc1 | n | n
CCc1ccc(N/C(SCc2cccc(F)c2)=C(/C#N)C(=O)NCc2ccco2)cc1 | n | 65.3
CN(C)c1ccc(-c2nn3c(-c4ccc(Cl)cc4Cl)nnc3s2)cc1 | 39.0 | n
Cc1cc(C)nc(N2CCC(C(=O)NCc3cccc(C(F)(F)F)c3)CC2)n1 | n | n
Cc1oc(-c2ccc(Cl)cc2)cc1-c1nn2c(-c3ccoc3C)nnc2s1 | n | n
COc1ccc(OCC(O)CN2CCCCC2)cc1 (stereo not given) | n | n
CCc1ccc(-c2nc(CN3CCC(C(=O)N4CCN(c5ccccn5)CC4)CC3)c(C)o2)cc1 | n | n
Cc1nc2c3ccccc3[nH]c(=O)n2n1 | n | n
O=C(NCCN1CCOCC1)c1ccc2c(c1)N(Cc1ccccc1)CCS2 | n | n
COc1ccc(-c2nc3ncccn3c2Nc2ccc3c(c2)OCCO3)cc1 | n | n
